PubChem BioAssay AID738 (SRMLSC, 2007)
The whole screen tested about 98,000 compounds, of which about 4,900 (5%) were called active. The entries come from a sample that favours actives as a whole. Unmarked numbers belong to inactive results. Rule as the data show it: active = inhibition above about 30%; inactive = the rest.

test: yeast control strain growth suppression – counter-screen for post-Golgi transport modulator project, primary screen (AID 738); conditions: efflux-deficient yeast background strain, growth absorbance A615, 16 h; at 10 µM; active compounds read high

| Compound | inhibition |
| --- | --- |
| COC(=O)C1=C(C)Nc2ncnn2C1c1cccnc1 (centres undefined) | 15% |
| CN1CCN(c2ccc(NC(=O)COc3ccc(Cl)cc3Cl)cc2)CC1 | 5.47% |
| COc1ccc2c(c1)CCc1c(C(=O)Nc3c(C)n(C)n(-c4ccccc4)c3=O)noc1-2 | 21% |
| CCOc1cc(-c2cc(-c3ccc(OC)cc3)nc(N)c2C#N)ccc1O | -2.55% |
| CCOC(=O)c1c(C2CC2)csc1NC(=O)CSCc1c(C)noc1C | 23.3% |
| CN1C2CCC1/C(=C\c1ccccc1Cl)C(=O)/C2=C\c1ccccc1Cl | 25.3% |
| Cc1ccc(-c2noc(CSc3nnc(-c4ccncc4)n3-c3ccc(F)cc3)n2)cc1 | 38.4% (active) |
| O=C(CSc1nnc(-c2cccs2)n1-c1ccccc1)NCc1ccco1 | 6.51% |
| CCOC(=O)c1c(-c2ccccc2)csc1NC(=S)NC(=O)c1ccccc1 | 15.1% |
| O=C(c1cc(-c2cccc(O)c2)on1)N1CCc2ccccc2C1 | 41% (active) |
| COc1ccccc1N1CCN(C(=O)c2cc(-c3ccc(Br)cc3)on2)CC1 | 33.2% (active) |
| N#Cc1ccc(Oc2cc(C(F)(F)F)nc(-c3ccccn3)n2)cc1 | 1.51% |
| O=C(CSCc1c(Cl)cccc1Cl)NN1C(=O)c2ccccc2C1=O | 8.98% |
| CCOc1ccc(Cn2c(SCCCCC#N)nc3c2c(=O)n(C)c(=O)n3C)cc1OCC | 8.56% |
| CCOc1ccc(OCC)c(-c2c(=O)n(OCc3ccc(Cl)cc3)c3ccccc3[n+]2[O-])c1 | 11.6% |
| COc1ccc2c(c1)SC(C)CC2=O (centres undefined) | -5.53% |
| COc1ccccc1N1CCN(C(=O)c2cc(-c3ccc(Cl)c(Cl)c3)on2)CC1 | 2.68% |
| CCOC(=O)CCP(=O)(O)C(O)(c1ccccc1)c1ccccc1 | 2.13% |
| CCCCOc1ccc(C(C)(O)CCN2CCOCC2)cc1 (centres undefined) | 12.6% |
| COc1ccc(C2CC(c3ccccc3)Nc3ncnn32)cc1 (centres undefined) | 6.21% |
| CSc1ccccc1C(=O)Nc1cccc(C(C)=O)c1 | -2.07% |
| Clc1ccccc1-c1cc(COc2ccc3ccccc3c2)no1 | 1.75% |

| Compound | inhibition |
| --- | --- |
| Cc1cccc(CSc2nnc(Cn3c(=O)sc4ccccc43)n2C)c1 | 13.1% |
| COc1ccc(C(C(=O)NCc2ccccc2)N(Cc2cccs2)C(=O)c2cnccn2)cc1 (centres undefined) | 7.02% |
| CCC(=O)NC(=Nc1nc2ccccc2s1)NC(=O)CC | 35.9% (active) |
| Cc1cc(C)c2c3c(sc2n1)C(c1ccccc1)C(C#N)=C(N)O3 (centres undefined) | 72.8% (active) |
| N/C(=N\OC(=O)CCc1ccccc1)c1ccc(Cl)cc1 | 16.6% |
| C=CCn1c(N)c(C(=O)OCC(C)C)c2nc3ccccc3nc21 | 9.88% |
| CCOC(=O)CSC1=C(C#N)C(c2ccco2)C(C(=O)OCc2ccccc2)=C(C)N1 (centres undefined) | 24.9% |
| O=C(Nc1nccs1)C1CCN(S(=O)(=O)c2ccc(Cl)c(C(F)(F)F)c2)CC1 | 17.7% |
| Cc1ccccc1OC/C(O)=C(\C#N)c1nc2ccccc2[nH]1 | 48.1% (active) |
| CCCCC(CCC(=O)Nc1ccc(C(=O)OCC)cc1)C(=O)O (centres undefined) | -4.81% |
| COc1cccc(C(=O)NNC(=O)c2ccccc2Br)c1 | 0% |
| C=C(C)COc1ccc(-c2n[nH]c(C)c2-c2ccccc2)c(O)c1 | 34.8% (active) |
| O=C(c1cccc2ccccc12)N1CCN(c2ccccc2F)CC1 | 13.7% |
| CCN(CC)c1ccc(NC(=O)c2ccc(Cl)nc2)cc1 | 17.1% |
| CC(C)Cn1c(CN(Cc2ccccc2)Cc2ccccc2)nc2c1c(=O)n(C)c(=O)n2C | 33.1% (active) |
| COc1ccc(C(=O)Nc2ncc3c(n2)-c2ccccc2CC3)cc1 | -6.73% |
| CS(=O)(=O)c1sc2nc(-c3ccccc3)cc(-c3ccccc3)c2c1N | 10.9% |
| Clc1ccc(-c2nnc(-c3ccccc3)nc2N2CCSCC2)cc1 | 51% (active) |
| CCOC(=O)N1CCN(C(=O)c2ccc(CN(c3ccc(C)c(C)c3)S(C)(=O)=O)cc2)CC1 | 3.07% |
| COc1ccc(OCC(=O)N2CCN(C(=O)COc3ccccc3)CC2)cc1 | -2.43% |
| CCCSc1nc2c(c(=O)[nH]c(=O)n2C)n1CCc1ccccc1 | 16.6% |
| COCCCn1c(SCc2cccc(OC)c2)nc2cc(OC)c(OC)cc2c1=N | 21.9% |

| Compound | inhibition |
| --- | --- |
| CC(=O)c1cc2c(cc1NC(=O)CN1CCCCCC1)OCO2 | 5.16% |
| CC1=C(C)CC(C(=O)NNC(=O)c2ccccc2O)C(C(=O)O)C1 (centres undefined) | -0.3% |
| COCCn1c(-c2ccc(OC)c(OC)c2)nc2ccccc21 | -0.3% |
| COc1cc(OC)c(C(=O)NC2CCCCCC2)cc1OC | 46.5% (active) |
| CCN(CC)C(=O)CSc1nnc(-c2cccc(OC)c2)o1 | 2.38% |
| Cc1cc(C)cc(NC(=O)N2CCC(NC(=O)c3ccc(F)cc3)CC2)c1 | 37.4% (active) |
| COC(=O)c1cc(OC)ccc1-c1ccc(OC)cc1 | 18.8% |
| COc1ccc(C(=O)Oc2cc(/C=N/NS(=O)(=O)c3ccc(C)cc3)ccc2OC)cc1 | 4.53% |
| CCOC(=O)N1CCN(CC(=O)Nc2cc(C)nn2-c2nc3ccccc3s2)CC1 | 42% (active) |
| Cc1nc2cc(NC(=O)NCc3ccccc3)ccc2o1 | 12.9% |
| Cc1cccc(NC(=S)Nc2ccc(Br)cc2)c1 | 0.28% |
| O=C(CCN1C(=O)c2ccncc2C1=O)Nc1ccc2c(c1)OCCO2 | 30.7% (active) |
| COCCn1c(CN(Cc2ccccc2)Cc2ccccc2)nc2c1c(=O)n(C)c(=O)n2C | 14.8% |
| O=c1cc(Cn2nnc(-c3ccc(Cl)cc3)n2)nc2sccn12 | 11.5% |
| O=C(c1cc(-c2ccccc2O)on1)N1CCCC1 | 12% |
| COc1cnc(SCc2ccc(Cl)c(Cl)c2)nc1Cl | 16.9% |
| O=C(Nc1ccc(Br)c2cccnc12)c1ccc(Cn2cc([N+](=O)[O-])cn2)o1 | 30.3% (active) |
| CCC(c1nnnn1C1CCCC1)N1CCN(C(=O)c2ccco2)CC1 (centres undefined) | 12.4% |
| CCOc1ccc(Nc2nc(Cc3nnc(SCC(=O)NC4CCCC4)n3C)cs2)cc1 | 5.32% |
| COCCCNCC(=O)Nc1sc(C)c(C)c1C(=O)OC | 5.81% |
